# Shown are actives, neighbours in structure and some others; about 12% of the full set was active somewhere.
# SARS PLP yeast = qHTS of Yeast-based Assay for SARS-CoV PLP; S. cerevisiae expressing SARS-CoV PLpro, growth rescue; Potency, µM (top dose mostly 32.9 µM), inactives show at the top dose activity, positive = growth rescue, actives largely listed as activators; AID 485353, 2010; 0.19% of 330,000 active; calls by dose curve; note: 0% is about no effect; nearly all actives have a fitted effect of over 55% in size
# AMA1-RON2 inh = qHTS for Inhibitors of AMA1-RON; Towards Development of Antimalarial Drug Lead: Primary Screen | AID 720542, 2013 | Plasmodium falciparum AMA1 (3D7) - RON2 peptide interaction | 0.2% of 360,000 active | AlphaScreen AMA1-biotinylated RON2 peptide binding | Potency, µM (top dose mostly 58.2 µM), for inactives: top-dose activity change, negative = inhibition, actives largely listed as inhibitors;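 note: 0% = vehicle wells and -100% = peptide control; nearly all actives have a fitted effect of over 45% in size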
#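 AMA1 (3D7) with his tag at 25 nM final met compounds first, then biotinylated RON2 peptide at 25 nM; detection used donor plus acceptor beads, 10 µg/mL apiece, read by AlphaScreen after 30 min at room temperature.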
# Pf growth 48h = Primary qHTS for delayed death inhibitors of the malarial parasite plastid, 48 hour incubation | AID 504832, 2011 | P. falciparum luciferase growth in erythrocytes, 48 h | Potency, µM (doses to about 28.7 µM), for the others: top-dose activity change, negative = inhibition, usual class: inhibitors | 5.9% of 310,000 active; note: % is set by controls: 0 for no effect and ±100 for the full control effect
#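 Cell-based growth assay: transgenic P. falciparum expressing firefly luciferase, cultured in red cells within RPMI 1640 containing 0.5% w/v Albumax, 24 mM bicarbonate and gentamycin. A drop in luciferase activity indicates inhibition.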
# HCV inhibitor = qHTS Assay for Inhibitors of Hepatitis C Virus (HCV); 3.4% of 340,000 active; Potency, µM (doses to about 41.8 µM), for the others: top-dose activity change, negative = inhibition, usual class: inhibitors; AID 651820, 2012; Huh7.5.1 HCVcc-Cre infection, luciferase reporter, 44 h; note: % is set by controls: 0 for no effect and ±100 for the full control effect
#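 Compounds are dispensed onto cells plated 4 h earlier at 1,000 per well, with HCVcc-Cre virus (about 0.5 moi) added next. Following 44 h of culture, luminescent signal is measured for 15 sec after 15 min with substrate at room temperature.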
# NS1 inh = qHTS Assay for Inhibitors of Influenza NS1 Protein Function | Potency, µM (highest dose often 46.1 µM), inactives show top-dose activity, positive = more growth | 0.4% of 270,000 active; calls by dose curve; note: actives are rising curves; nearly all actives have a fitted effect of over 50% in size
#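 A cell-based growth assay was used: compounds that relieve NS1-induced slow growth of budding yeast raise OD600. Assay medium was yeast nitrogen base with ammonium sulphate and -URA supplement, pH 6.0, with 2% galactose.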
# Pf growth 96h = Primary qHTS for delayed death inhibitors of the malarial parasite plastid, 96 hour incubation | Potency, µM (titrated, usually from 28.7 µM), for the others: at the highest dose activity change, negative = inhibition, usual class: inhibitors | P. falciparum luciferase reporter growth, 96 h | AID 504834, 2011 | 6.9% of 320,000 active; note: % is set by controls: 0 for no effect and ±100 for the full control effect
#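 Two parasite generations (96 h, 37 C, 5% CO2) of compound exposure in infected erythrocytes (0.05% parasitemia, 2% hematocrit). Luciferase-reporter P. falciparum; decreased luminescence indicates inhibited growth, aimed at apicoplast-acting delayed death.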
# The depositor's hits bear a star; i = inactive; ? = inconclusive; · = no result shown; [ ] = remark or other dose. Unless noted, calls come from the whole dose curve; as a rule, active = well fitted curve in the direction sought with a large enough effect; inconclusive = small, poorly fitted or top-dose-only effect, or another doubt; inactive = no such curve, though single readings can be large; an effect the other way counts as inactive or inconclusive. Potency is the fitted concentration of half-maximal effect.
SMILES,SARS PLP yeast,AMA1-RON2 inh,Pf growth 48h,HCV inhibitor,NS1 inh,Pf growth 96h
C=CCC(NCc1ccco1)c1ccc(OC)cc1OC (stereo unspecified),5%,·,-12%,-3%,6%,10µM*
CCCC[n+]1ccn(C2=C([O-])c3ccccc3C(=O)/C2=N\S(=O)(=O)c2ccccc2)c1,0%,2%,1.9µM*,11µM*,7%,8.3µM*
CC(=O)C1=C(C)NC(C)=C(C(C)=O)C1c1ccccc1,0%,4%,-21%,-9%,-2%,53%
CC1CC(=O)Nc2ccccc2N1S(=O)(=O)c1cccc(Cl)c1 (stereo unspecified),12%,1%,1%,-11%,3%,40%
CS(=O)(=O)c1ccccc1C(=O)Nc1cccc(-c2nc3ccccc3o2)c1,-2%,-3%,14%,11µM*,-8%,10%
Cc1ccccc1CSc1ccc(S(=O)(=O)N2CCCC2)cn1,-6%,-2%,·,?,·,·
C[C@@H](C(=O)CC(=O)OC(C)(C)C)[C@@H](O)c1ccccc1,-2%,-3%,0%,17%,15%,-15%
CCOc1ccc(-c2nnn(CC(=O)c3ccc4c(c3)OCCO4)n2)cc1OCC,-3%,0%,-11%,?,0%,15µM*
O=C(N/N=C/c1sc(=O)n(Cc2ccc(Br)cc2)c1Cl)c1ccco1,-7%,0%,3.7µM*,?,11%,2.6µM*
COc1ccc(NC(=O)Cc2ccsc2)cc1S(=O)(=O)N1CCOCC1,0%,-8%,?,9%,·,?
C=CCN1C(=O)S/C(=C/c2ccc(Sc3nc4ccccc4[nH]3)o2)C1=O,-1%,-3%,43%,?,22%,19%
Cc1nc(C)c(-c2csc(Nc3ccc(O)c(C(=O)O)c3)n2)s1,-3%,-6%,-6%,14%,-5%,?
CCN(CC(=O)Nc1c(F)cccc1F)C(=O)C1(c2ccccc2)CC1,?,10%,-1%,20%,-7%,24%
CCc1cccc(C)c1NC(=O)COC(=O)c1c2c(nc3ccccc13)/C(=C\c1cccs1)CCC2,-2%,-9%,13µM*,1.1µM*,23%,10µM*
CCOC(=O)c1ccc(NS(=O)(=O)c2ccc3c(c2)NC(=O)CCS3)cc1,-5%,-4%,-16%,4%,-1%,?
Cc1nn(Cc2ccccc2Cl)c2sc(C(=O)Nc3nccs3)cc12,8%,35%,?,?,23%,?
CCOC(=O)CSc1nc(C(C)C)nc2ccccc12,-9%,8%,0%,-20%,-12%,13µM*
CCOc1cc(OCC)cc(C(=O)N2CCC[C@@H]2C(=O)N2CCC[C@H]2C(=O)NCc2ccncc2)c1,·,-8%,·,·,·,·
CNc1c(NS(=O)(=O)c2ccc(Cl)s2)c(=O)oc2ccccc12,-2%,6%,2%,-10%,6%,3%
CCc1c(C)c(C#N)c2nc3ccccc3n2c1NCCCN(C)C,·,11%,·,·,·,·
Cc1cc(C(=O)CN2C(=O)c3ccccc3S2(=O)=O)c(C)n1CC1CCCO1 (stereo unspecified),-2%,-2%,2.1µM*,-13%,0%,10%
OC(CNCc1ccccc1)(c1ccccc1)c1ccccc1,-1%,-1%,13µM*,0%,-1%,8.3µM*
CCN(CC)CCCOc1ccc(Cl)c(Cl)c1,-24%,-17%,-7%,?,-3%,?
CCOC(=O)c1ccccc1NC(=O)c1ccc(N(C)S(C)(=O)=O)cc1,0%,9%,-3%,10µM*,0%,6%
CCOC(=O)N/N=C\c1ccc(-c2cc(Cl)ccc2Cl)o1,-1%,?,5.2µM*,-9%,-4%,22%
SMILES,SARS PLP yeast,AMA1-RON2 inh,Pf growth 48h,HCV inhibitor,NS1 inh,Pf growth 96h
Cc1[nH]c2ccccc2c1C(=O)C(=O)N1c2ccccc2CC1C (stereo unspecified),0%,7%,6.6µM*,?,7%,12µM*
CCCC(=O)Nc1cc(C)cn(Cc2c(F)cccc2Cl)c1=O,2%,2%,-4%,?,-9%,?
COc1ccc(-c2c(-c3ccc(OCC(=O)NN)cc3O)n[nH]c2C)cc1,4%,59%,?,-16%,?,9.3µM*
CC(C)Oc1ccc(CC2CCC(=O)N(C)C2=O)cc1 (stereo unspecified),-24%,7%,-4%,0%,-6%,?
COc1c(Br)cc(C(N)=O)cc1OCc1ccccc1,-11%,-8%,-11%,?,-33%,-4%
COc1cc(CN2CC(=O)N(c3cc(Cl)ccc3C)C2=S)cc(OC)c1OC,-8%,-4%,2.6µM*,-23%,-5%,-17%
Cc1cc(N/N=C/c2ccc([N+](=O)[O-])o2)nc2ccccc12,-26%,-18%,4.7µM*,10µM*,-1%,5.9µM*
COCC1CCN(Cc2c(C(=O)N3CCOCC3)nc3c(C)cccn23)C1 (stereo unspecified),·,-5%,·,·,·,·
O=C(NCCN1CCN(C(=O)c2cccc(OC(F)F)c2)CC1)c1cccc(OC(F)F)c1,4%,5%,·,?,·,·
CCOc1ccccc1C(=O)Nc1cccc(-c2ccc(N3CCOCC3)nn2)c1,-19%,-16%,?,?,·,9.3µM*
COc1ccccc1C(=O)NC(=O)CSc1nnc(N)s1,0%,12%,-3%,3%,·,-27%
O=C(Nc1cc(S(=O)(=O)N2CCOCC2)ccc1N1CCOCC1)c1ccc([N+](=O)[O-])s1,2%,3%,·,13µM*,·,·
COc1cc(C(=O)OCC(=O)NC2CCCCCC2)ccc1OCC(C)C,-1%,5%,-19%,11%,·,4%
Cn1c(S(=O)(=O)c2ccc([N+](=O)[O-])cc2)nc(Br)c1Br,0%,-7%,?,-15%,-3%,9.3µM*
COc1ccc(C(C)=O)cc1CSc1nnc(Nc2ccccc2)s1,7%,-5%,?,?,-7%,6.6µM*
O=S(=O)(NC(=NCCc1ccc(Cl)cc1)c1ccccc1Cl)c1cccs1,-2%,-1%,-38%,?,-1%,?
O=c1[nH]c(N2CCCCC2)nc2ncn(Cc3ccccc3)c12,0%,18%,-23%,-7%,-1%,?
O=C(Nc1cccnc1)C1(F)C(F)(F)C(F)(F)C(F)(F)C(F)(F)C1(F)F,-21%,7%,-4%,3.2µM*,-40%,5%

# Screens as filed in PubChem BioAssay.
